Compounds without any hit were thinned out: in the full panel of roughly 83,000, 20% have a hit.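 Method: cells in 96-well plates; compound added at one concentration; 48 h incubation; percent growth measured; values under 10 scored active.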 Activity calls are given as the source filed them.
System: HL-60(TB) leukemia
Test: NCI-60 one-dose screen, 48 h (100 = growth as untreated, 0 = no growth, -100 = all killed)
Conditions: 10 µM unless noted

| Compound | growth |
| --- | --- |
| CC1=NN(C(=O)c2nn(-c3ccc(Cl)cc3)cc2O)C(=O)C1 | 5.71% (active) |
| CC1CCN(C(=O)OCc2nc3nc(Cl)nc(N4CCOCC4)c3[nH]2)CC1 | -43.5% (active) |
| N=S(c1ccccc1[N+](=O)[O-])c1ccccc1[N+](=O)[O-] | 10.1% (inactive) |
| O=C(/C=C/c1ccccc1)c1ccccc1O | 24.1% (inactive) |
| COc1ccc(C(=O)N2CCN(C(=O)c3cc(OC)c(OC)c(OC)c3)CC2)cc1OCCCCOc1cc2c(cc1OC)C(=O)N1CCC[C@H]1C=N2 | 147% (inactive) |
| CC1=C2[C@@H](CC1)[C@]1(C)O[C@@](C3CC3)(C[C@H]1OC(=O)CO)[C@H]2OC(=O)/C=C/c1ccccc1 | 92.6% (inactive) |
| Oc1c(CN2CCN(c3ccccc3F)CC2)cc(Br)c2cccnc12 | -34.4% (active) |
| CCCc1nc(C(C)(C)O)c(C(=O)O)n1Cc1ccc(-c2ccccc2-c2nn[nH]n2)cc1 | 107% (inactive) |
| O=C1Nc2cc(-c3ccc(NC(=O)C4CC4)cc3)ccc2/C1=C/c1ccc[nH]1 | 100% (inactive) |
| CCOC(=O)c1ccc(Nc2ncnc3ccc(NC(=O)c4ccccc4)cc23)cc1 | 69.9% (inactive) |
| O=C(O)c1cc2ccccc2cc1Nc1ccccc1 | 93.3% (inactive) |
| COc1ccc(OC)c(C(=O)Nc2cccc(-c3cc(=O)c4ccccc4o3)c2)c1 | 89.4% (inactive) |
| COc1ccccc1/C=N\N/C(N)=N\N=C\c1ccccc1OC | -25.9% (active) |
| CC(=O)OCCC/C(=C\c1ccc2ccccc2c1)[N+](=O)[O-] | -61% (active) |

From PubChem BioAssay (NCI)
